Measured values reported in PubChem BioAssay (NCATS).
Results filed as inconclusive are left out. Calls of active or inactive are those of the source. The call rests on the fitted dose curve; in most records, active means well fitted inhibition curve with a large enough effect; inconclusive means small, poorly fitted or top-dose-only effect; inactive means no such curve, though single readings can be large or run the other way.

Experiment: Primary qHTS for inhibitors of La Crosse Virus (LACV) - induced cell death in SH-SY5Y cells (AID 1508616);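 further: top concentration of the series differs between compounds; 0% = infected DMSO wells and 100% = uninfected DMSO wells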
Conditions: SH-SY5Y LACV cytopathicity rescue, ATP luminescence, 6 d; series mostly up to 4.29 µM; activity change: at the top concentration
Description: Assay Provider: Karin Peterson Ph.D.
National Institute of Allergy and Infection Diseases, National Institute of Health
La Crosse Virus (LACV) is a California serogroup mosquito-borne arbovirus, family Peribunyaviridae, which is an endemic pathogen in North America and can induce a rare, life-threatening neurological disease in children. LACV was first isolated in the early 1960s, from a summer "rural encephalitis" case in La Crosse, Wisconsin, USA. Since then, LACV encephalitis cases have been found in more than twenty states, with most cases in the Mississippi and Ohio River basins. The life cycle of LACV is maintained between the vector, the eastern tree-hole mosquito Aedes triseriatus, and vertebrate hosts including eastern gray squirrels (Sciurus carolinensis) and chipmunks (Tamiasstriatus grinseus). […] Most LACV infections in humans are asymptomatic or induce mild clinical symptoms of fever, headache, lethargy and vomiting. However, in some cases LACV can cause severe neuroinvasive disease, including encephalitis, meningitis, and meningoencephalitis, requiring hospitalization. To date, there is neither a licensed vaccine nor a Food and Drug Administration (FDA) approved antiviral therapy available to prevent or treat LACV encephalitis. The primary treatment for viral encephalitis is palliative care due to the lack of therapeutics. In the current study, we conducted a screen of 4,096 FDA approved and bioactive small molecules against LACV, by screening for rescue of LACV-induced cell death in SH-SY5Y cells.
LACV-induced cytopathicity assay
SEQUENCE No. (1,2, 3, etc.); […] (e.g., Cells, Incubation, Reagent, etc.); VALUE and DESCRIPTION.
1. Reagent; 2 uL; Cell solution.
3. Compounds; 23nL; Compound library
4. Reagent; 12 uL; LACV virus
6. Reagent; 24 uL; ATPLite (PerkinElmer)
7. Time; 5 min; Room temperature
8. Detection; Luminescence; View
NOTES (numbers refer to sequence above)
1. Seed 6000 SH-SY5Y cells (ATCC CRL-2266) in 2 microL/well media (DMEM/F12 10% FBS, 1x L-Glutamine, 1x Pyruvate, 1x NEAA, 1x Pen/Strep) in 384-well assay plates (tissue culture treated, white, solid bottom).
2. Incubate at 37 degrees C with 5% CO2 for 24 hr.
3. Dispense 23 nL/well compounds in DMSO via pin transfer.
4. Dispense 12 microL/well of LACV (LACV/human/1978) in media at 0.01 MOI.
5. Incubate at for 6 days at 37C 5% CO2
6. Dispense 24 microL/well of ATPLite 1step Luminescence assay system (PerkinElmer).
7. Incubate for 5 min at room temperature.
8. Read luminescence signal (Viewlux plate reader, PerkinElmer). Data was normalized with DMSO control wells containing LACV as 0%, and DMSO control wells without virus as 100%.

Q: For `COC(=O)c1cc(S(N)(=O)=O)ccc1OC`, which “activity change” value is on record?
A: Its value is 12% (inactive).

Q: For `O=C1Nc2ccccc2C1(c1ccc(O)cc1)c1ccc(O)cc1`, which “activity change” value is on record?
A: Its value is 1.83% (inactive).

Q: For `CC(C(=O)O)c1ccc(/C=C2\CCCCC2=O)cc1` (stereo not given), which “activity change” value is on record?
A: The value was -0.21% (inactive).

Q: With `COc1ccccc1N1CCN(CC(O)COc2cc(OC)c(OC)c(OC)c2)CC1` (stereo not given) as the molecule, how does the “activity change” value read?
A: The value was 11.1% (inactive).

Q: Which “activity change” value does the source give for `CCCCCC[C@@H](CCC)C(=O)O` here?
A: Its value is -5.16% (inactive).

Q: For `COC(=O)c1cc(Cl)c(NC(C)=O)cc1OC`, which “activity change” value is on record?
A: Its value is 9.85% (inactive).

Q: Which “activity change” value does the source give for `COC(=O)c1cc(Cl)ccc1NS(=O)(=O)C(F)(F)F` here?
A: The value was -19% (inactive).

Q: Which “activity change” value does the source give for `O=C(Oc1ccccc1)c1ccccc1O` here?
A: The value was 0.927% (inactive).

Q: For `CCOc1c(N2CCOCC2)cnn(C)c1=O`, which “activity change” value is on record?
A: The value was -4.64% (inactive).

Q: For `NCC(=O)O`, which “activity change” value is on record?
A: The value was 23.3% [at 1.78 µM] (inactive).

Q: Which “activity change” value does the source give for `O=C(O)C(=O)Nc1cccc(-c2nn[nH]n2)c1` here?
A: Its value is 5.92% (inactive).

Q: With `O=C(Oc1ccccc1)c1cccc(C(=O)Oc2ccccc2)c1` as the molecule, how does the “activity change” value read?
A: The value was 24.4% [at 9.63 µM] (inactive).

Q: Which “activity change” value does the source give for `C/C(=N\O)[C@@H](C)NCC(C)(C)CN[C@H](C)/C(C)=N/O` here?
A: Its value is 7.61% (inactive).

Q: For `c1ccc2c(c1)CCc1ccccc1N2`, which “activity change” value is on record?
A: Its value is 24% (inactive).

Q: With `O=C1CC2(CCCC2)CC(=O)N1CCNCC1COc2ccccc2O1` (stereo not given) as the molecule, how does the “activity change” value read?
A: The value was 14.2% (inactive).

Q: For `CC(C)C(=O)Nc1cccc(C(F)(F)F)c1`, which “activity change” value is on record?
A: Its value is 1.2% (inactive).

Q: Which “activity change” value does the source give for `COc1cc2c(cc1OC)C(=O)CC2` here?
A: Its value is -10.6% (inactive).

Q: With `O=C(Nc1ccc(Cl)cc1)Nc1ccc(Cl)c(C(F)(F)F)c1` as the molecule, how does the “activity change” value read?
A: The value was 108% (inactive).

Q: With `C[C@H]1C[C@H]2[C@@H]3CCC4=CC(=O)C=C[C@]4(C)[C@H]3C(=O)C[C@]2(C)[C@@]1(O)C(=O)CO` as the molecule, how does the “activity change” value read?
A: The value was 6.44% (inactive).

Q: With `Cc1cccc(OCC(O)CNC(C)(C)C)c1C` (stereo not given) as the molecule, how does the “activity change” value read?
A: The value was -3.13% (inactive).

Q: For `COc1cc(C(=O)OC(COCCC(C)C)CN2CCOCC2)cc(OC)c1OC` (stereo not given), which “activity change” value is on record?
A: The value was -2.69% (inactive).

Q: For `CCCCCCOC(=O)NC(=N)c1ccc(NCc2nc3cc(C(=O)N(CCC(=O)OCC)c4ccccn4)ccc3n2C)cc1`, which “activity change” value is on record?
A: Its value is 1.32% (inactive).

Q: For `O=C(NN1CCCC1)NS(=O)(=O)c1ccc(Cl)cc1`, which “activity change” value is on record?
A: Its value is -8.17% (inactive).

Q: For `CN1CC[C@H](c2c(O)cc(O)c3c(=O)cc(-c4ccccc4Cl)oc23)[C@H](O)C1`, which “activity change” value is on record?
A: Its value is 87.2% (inactive).

Q: Which “activity change” value does the source give for `CC(=O)[C@@]1(O)CC[C@H]2[C@@H]3C[C@H](C)C4=CC(=O)CC[C@]4(C)[C@H]3CC[C@@]21C` here?
A: Its value is -6% (inactive).

Q: With `Cn1cc(S(C)=O)c(=O)c2ccc(F)cc21` (stereo not given) as the molecule, how does the “activity change” value read?
A: The value was 0.854% (inactive).

Q: With `O=C(c1ccco1)N1CCNCC1` as the molecule, how does the “activity change” value read?
A: The value was -2.86% (inactive).

Q: With `Cc1ccc(C(C)OC(=O)C2(C)CCC(C(=O)O)C2(C)C)cc1` (stereo not given) as the molecule, how does the “activity change” value read?
A: The value was -6.17% (inactive).

Q: Which “activity change” value does the source give for `COC(=O)CCCCC(CCSS/C(CCO)=C(\C)N(C=O)Cc1cnc(C)nc1N)SC(C)=O` (stereo not given) here?
A: Its value is -5.63% (inactive).

Q: For `N[C@@H](Cc1cc(I)c(O)c(I)c1)C(=O)O`, which “activity change” value is on record?
A: The value was 3.46% (inactive).

Q: With `CSCC[C@H](NC(=O)[C@H](Cc1c[nH]c2ccccc12)NC(=O)CCNC(=O)OC(C)(C)C)C(=O)N[C@@H](CC(=O)O)C(=O)N[C@@H](Cc1ccccc1)C(N)=O` as the molecule, how does the “activity change” value read?
A: Its value is 13.2% (inactive).

Q: With `COC(=O)C1=C(C)NC(COC(N)=O)=C(C(=O)OC(C)C)C1c1cccc(Cl)c1Cl` (stereo not given) as the molecule, how does the “activity change” value read?
A: Its value is 4.35% (inactive).

Q: With `CC(=O)/C=C/C=C1/C2CCC(C2)C1(C)C` (stereo not given) as the molecule, how does the “activity change” value read?
A: The value was 5.52% (inactive).

Q: Which “activity change” value does the source give for `CCCCNc1ccc(C(=O)OCCN(CC)CC)cc1` here?
A: Its value is -8.19% (inactive).

Q: With `O=C(O)c1ccc(OCCN2CCCCC2)cc1` as the molecule, how does the “activity change” value read?
A: The value was -4.48% (inactive).

Q: With `Cc1cc(OCCOCC[N+](C)(C)Cc2ccccc2)ccc1C(C)(C)CC(C)(C)C` as the molecule, how does the “activity change” value read?
A: Its value is 1.49% (inactive).

Q: Which “activity change” value does the source give for `CC(=O)c1cc2ccccc2s1` here?
A: Its value is -9.47% (inactive).

Q: Which “activity change” value does the source give for `CCOC(=O)c1ccc(NC(=O)CN2CCCCC2)cc1` here?
A: Its value is 4.81% (inactive).

Q: With `CCOC(=O)NNc1ccc(N(CC)CC(C)O)nn1` (stereo not given) as the molecule, how does the “activity change” value read?
A: The value was -5.59% (inactive).

Q: With `O=S(=O)(O)c1ccc2nc(-c3ccccc3)[nH]c2c1` as the molecule, how does the “activity change” value read?
A: The value was 23.5% (inactive).
